This is an account of results in PubChem BioAssay (NCI).

About 83,000 compounds went through this panel and 20% of them were active in at least one assay; those are over-represented in the sample as a whole.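 Results are percent growth after 48 hours of single-concentration exposure. 100 means growth as in untreated cells, lower positive values show inhibition; negative values down to -100 show cell death.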 Calls of active or inactive are those of the source. The calls were made as follows: active = growth percent below 10; inactive = the rest.

In one experiment the test system is NCI-H460 lung. The experiment in a line: NCI-60 one-dose screen, 48 h (100 = growth as untreated, 0 = no growth, -100 = all killed). Conditions: 10 µM unless noted.
On to `COc1cc(C(=O)/C=C/c2c(-c3ccc(F)cc3)nc3sccn23)cc(OC)c1OC`, for which the growth was -1.39% (active). For `Nc1nc(N)c2c(n1)NC(c1ccc(F)cc1)C1CCc3ccccc3C1=N2` (configuration not stated), the growth was 26.2% (inactive). `COc1ccc(-c2cc(-c3ccc(Cl)cc3)nc(NCCCCNc3ccnc4cc(Cl)ccc34)n2)cc1`: the growth was 89.7% (inactive).

On to `Cc1cc(C)nc(SCC(=O)Nc2cccc(N=Cc3ccccc3O)c2)n1`, for which the growth is 101% (inactive). Still for that read-out and setting: as for `O=C(Nc1ccc(Nc2ccncc2)cc1)c1ccc([N+](=O)[O-])cc1`, the figure is 77.5% (inactive). On the same count and under the same terms, the figure for `O=C1COCCN1c1ccc(NCc2cn(Cc3cccc4ccccc34)c3ccccc23)cc1` is 64.4% (inactive).

Turning to `O=C1/C(=C\c2cccn2Cc2ccccc2)c2ccccc2N1c1c(Cl)cccc1Cl`, the growth was 42.7% (inactive). Same read-out and setting: the figure for `CCCCCN(CCCCC)CCCCCCCCN1CCCc2ccccc21` is 96% (inactive). Same read-out and setting: the figure for `CC(C)CSc1ncnc2nc[nH]c12` is 96.9% (inactive). For `CCN(CC)CCCC(C)Nc1ccnc2cc(Cl)c(SCc3ccccc3)cc12` (configuration not stated), the growth is -54.9% (active). `O=C(Nc1ccc(C(=O)/C=C/c2ccc(N3CCOCC3)cc2)cc1)Nc1ccc([N+](=O)[O-])cc1`: the growth was 67.9% (inactive).

With `Cc1ccc(-c2cn(C/C=C3\C=CN(S(=O)(=O)c4ccccc4)CC3)nn2)cc1`, the growth is 99.1% (inactive). Still for that read-out and setting: the figure for `CCOc1ccc2sc(NS(=O)(=O)c3ccc(N)cc3)nc2c1` is 104% (inactive); for `O=C(NCCCNC(=O)OCc1ccc2c(Br)cc(Br)c(O)c2n1)OCc1ccc2c(Br)cc(Br)c(O)c2n1` it is 4.8% (active). With `C=CCc1nc2ccccc2s1`, the growth is 104% (inactive). For `CCN(CC)CCCNCc1cc(-c2ccccc2)nc2ccccc12`, the growth is 105% (inactive).

Consider `C=C(C)[C@@H]1CC[C@]2(C(N)=O)CC[C@]3(C)[C@H](CC[C@@H]4[C@@]5(C)C/C(=C/c6cccnc6)C(=O)C(C)(C)[C@@H]5CC[C@]43C)[C@@H]12`, for which the growth is -42.8% [100 µM] (active). Consider `COC(=O)C(=Cc1ccccc1[N+](=O)[O-])C(=O)OC`, for which the growth was 41.2% (inactive). For `CCOC(CNC(=O)c1cccc([N+](=O)[O-])c1)OCC`, the growth is 101% (inactive). `Cc1ccc(-c2cc(O)c(-c3ccc(C)cc3C)cc2O)c(C)c1`: the growth was 23.6% (inactive). Still for that read-out and setting: the figure for `Fc1cc2[nH]ncc2c2c3c(c(-c4cn[nH]c4)nc12)CCCC3` is 1.29% (active); for `O=C(CCN1CCCCC1)c1ccc(Cl)cc1` it is 97.8% (inactive). In the case of `CCOC(=O)C1=C(C(=O)c2ccc(Br)cc2)C(c2ccc(Br)cc2)NC(=S)N1` (configuration not stated), the growth was 101% (inactive). For `Cn1cc(-c2noc(-c3cn(C)c4ncc(F)cc34)n2)c2cc(Cl)ccc21`, the growth was 2.39% (active). Take `O=[N+]([O-])c1cc([N+](=O)[O-])c(NN=C(c2ccc(O)cc2)c2ccc(O)cc2)cc1Cl`: the growth was -6.95% (active). As for `NNC(=O)c1ccc(C(=O)NN)cc1`, the growth is 104% (inactive).

Turning to `CN(C)CCOc1ccc(/C(=C(/CCCl)c2ccccc2)c2ccccc2)cc1`, the growth is -73.3% (active).

For `CC(=O)Nc1ccc2nc3ccc(NC(C)=O)cc3[n+](-c3ccccc3)c2c1`, the growth was 108% (inactive). As to `COc1ccc(/C=C(/C(=O)c2ccc(Cl)cc2)C(=O)C(F)(F)F)cc1`, the growth is 109% (inactive). For `COc1cc2c(c(OC)c1)C1c3cc(OC)ccc3NC(=O)N1CC2` (configuration not stated), the growth was 79.2% (inactive). Turning to `COc1ccc(C=C2c3ccccc3-c3ccccc32)cc1`, the growth is 30.6% (inactive). For `O=S(=O)(c1ccc(N/N=C\c2ccccc2Cl)cc1)c1ccc(N/N=C/c2ccccc2Cl)cc1`, the growth is 71.2% (inactive). As to `CSc1nc(N)c(N=Nc2ccc(S(=O)(=O)Nc3nnc(C)s3)cc2)c(=O)[nH]1`, the growth was 106% (inactive). Still for that read-out and setting: as for `C=C(C)[C@@H]1CC[C@]2(C)[C@H](CC=C3[C@@H]4[C@@H](C)[C@H](C)CC[C@]4(C(N)=O)CC[C@]32C)[C@@]1(C)CCC#N`, the figure is -38.4% [100 µM] (active). As to `CCOC(=O)CC(c1ccccc1)C(C#N)c1ccccc1` (configuration not stated), the growth is 105% (inactive).

On to `Clc1ccc(/C=N/Nc2nc3ccccc3s2)c(Cl)c1`, for which the growth was 41.8% (inactive).

With `CC1(C)CC[C@]2(C(=O)O)CC[C@]3(C)[C@H](CC[C@@H]4[C@@]5(C)CCC(=O)C(C)(C)[C@@H]5CC[C@]43C)[C@H]2[C@H]1OC(=O)C(F)(F)F`, the growth is -66.1% [100 µM] (active).

In the next experiment the test system is HOP-92 NSCLC. The description is as above. Conditions: 10 µM unless noted.
Regarding `COc1cc(C(=O)/C=C/c2c(-c3ccc(F)cc3)nc3sccn23)cc(OC)c1OC`, the growth was -14.9% (active). `Nc1nc(N)c2c(n1)NC(c1ccc(F)cc1)C1CCc3ccccc3C1=N2` (configuration not stated): the growth was 74.1% (inactive).

Regarding `COc1ccc(-c2cc(-c3ccc(Cl)cc3)nc(NCCCCNc3ccnc4cc(Cl)ccc34)n2)cc1`, the growth was 46.2% (inactive). With `Cc1cc(C)nc(SCC(=O)Nc2cccc(N=Cc3ccccc3O)c2)n1`, the growth is 77.4% (inactive). On to `O=C(Nc1ccc(Nc2ccncc2)cc1)c1ccc([N+](=O)[O-])cc1`, for which the growth is 51.1% (inactive). `O=C1COCCN1c1ccc(NCc2cn(Cc3cccc4ccccc34)c3ccccc23)cc1`: the growth is 72.6% (inactive). `O=C1/C(=C\c2cccn2Cc2ccccc2)c2ccccc2N1c1c(Cl)cccc1Cl`: the growth is 1.73% (active). Turning to `CCCCCN(CCCCC)CCCCCCCCN1CCCc2ccccc21`, the growth is 88% (inactive). Take `CC(C)CSc1ncnc2nc[nH]c12`: the growth was 68.8% (inactive). As for `CCN(CC)CCCC(C)Nc1ccnc2cc(Cl)c(SCc3ccccc3)cc12` (configuration not stated), the growth is -43.1% (active). For `O=C(Nc1ccc(C(=O)/C=C/c2ccc(N3CCOCC3)cc2)cc1)Nc1ccc([N+](=O)[O-])cc1`, the growth was 120% (inactive). As for `Cc1ccc(-c2cn(C/C=C3\C=CN(S(=O)(=O)c4ccccc4)CC3)nn2)cc1`, the growth is 92.7% (inactive). Regarding `CCOc1ccc2sc(NS(=O)(=O)c3ccc(N)cc3)nc2c1`, the growth was 94% (inactive). With `O=C(NCCCNC(=O)OCc1ccc2c(Br)cc(Br)c(O)c2n1)OCc1ccc2c(Br)cc(Br)c(O)c2n1`, the growth is -80.3% (active).

`C=CCc1nc2ccccc2s1`: the growth was 98.6% (inactive). The same measure, in the same setting: the figure for `CCN(CC)CCCNCc1cc(-c2ccccc2)nc2ccccc12` is 49.5% (inactive). Same read-out and setting: the figure for `C=C(C)[C@@H]1CC[C@]2(C(N)=O)CC[C@]3(C)[C@H](CC[C@@H]4[C@@]5(C)C/C(=C/c6cccnc6)C(=O)C(C)(C)[C@@H]5CC[C@]43C)[C@@H]12` is 16.8% [100 µM] (inactive); for `COC(=O)C(=Cc1ccccc1[N+](=O)[O-])C(=O)OC` it is 16.5% (inactive). As for `CCOC(CNC(=O)c1cccc([N+](=O)[O-])c1)OCC`, the growth was 96.7% (inactive). Turning to `Fc1cc2[nH]ncc2c2c3c(c(-c4cn[nH]c4)nc12)CCCC3`, the growth is -7.43% (active). Still for that read-out and setting: as for `O=C(CCN1CCCCC1)c1ccc(Cl)cc1`, the figure is 83.1% (inactive); as for `CCOC(=O)C1=C(C(=O)c2ccc(Br)cc2)C(c2ccc(Br)cc2)NC(=S)N1` (configuration not stated), 96.3% (inactive); as for `Cn1cc(-c2noc(-c3cn(C)c4ncc(F)cc34)n2)c2cc(Cl)ccc21`, 64.3% (inactive). Take `O=[N+]([O-])c1cc([N+](=O)[O-])c(NN=C(c2ccc(O)cc2)c2ccc(O)cc2)cc1Cl`: the growth is -69.6% (active). As for `NNC(=O)c1ccc(C(=O)NN)cc1`, the growth is 104% (inactive). The same measure, in the same setting: as for `CN(C)CCOc1ccc(/C(=C(/CCCl)c2ccccc2)c2ccccc2)cc1`, the figure is -4.94% (active); as for `CC(=O)Nc1ccc2nc3ccc(NC(C)=O)cc3[n+](-c3ccccc3)c2c1`, 136% (inactive); as for `COc1ccc(/C=C(/C(=O)c2ccc(Cl)cc2)C(=O)C(F)(F)F)cc1`, 101% (inactive). Still for that read-out and setting: the figure for `COc1cc2c(c(OC)c1)C1c3cc(OC)ccc3NC(=O)N1CC2` (configuration not stated) is 80.6% (inactive); for `COc1ccc(C=C2c3ccccc3-c3ccccc32)cc1` it is 67.3% (inactive); for `O=S(=O)(c1ccc(N/N=C\c2ccccc2Cl)cc1)c1ccc(N/N=C/c2ccccc2Cl)cc1` it is 31.2% (inactive). Regarding `CSc1nc(N)c(N=Nc2ccc(S(=O)(=O)Nc3nnc(C)s3)cc2)c(=O)[nH]1`, the growth is 108% (inactive). Take `CCOC(=O)CC(c1ccccc1)C(C#N)c1ccccc1` (configuration not stated): the growth was 90.9% (inactive). For the compound `Clc1ccc(/C=N/Nc2nc3ccccc3s2)c(Cl)c1`, the growth was 44.6% (inactive). Regarding `CC1(C)CC[C@]2(C(=O)O)CC[C@]3(C)[C@H](CC[C@@H]4[C@@]5(C)CCC(=O)C(C)(C)[C@@H]5CC[C@]43C)[C@H]2[C@H]1OC(=O)C(F)(F)F`, the growth was -79.6% [100 µM] (active).
